According to PubChem BioAssay (EPA / NIEHS):
Calls of active or inactive are those of the source. Rule for the calls: active = hit-call score of the fitted dose curve at least 0.9, where 1 is the maximum; inactive = score below 0.9.

Read-out: Protein phosphatase 2A (PPP2R4), PTPA (gene 5524)
Experiment: LTEA_HepaRG_PPP2R4: Life Technologies and Expression Analysis (LTEA) Assay for Protein phosphatase 2A (PPP2R4) using HepaRG (AID 2283522)
Conditions: mRNA level, 48 h; actives raise or lower the signal
Protocol: LTEA_HepaRG is a cell based, multiplexed-readout assay that uses HepaRG, a human liver cell line, with measurements taken at 48 hours after chemical dosing on a 96-well plate.LTEA_HepaRG_PPP2R4 is one of 102 assay component(s) measured in the LTEA HepaRG cell culture assay. It is a marker of Cell proliferation, survival, death.Data from the assay component LTEA_HepaRG_PPP2R4 was analyzed into 1 endpoint. This assay endpoint, LTEA_HepaRG_PPP2R4, was analyzed with bidirectional fitting relative to DMSO as the negative control and baseline of activity. Using a type of inducible reporter, measures of mRNA induction for gain or loss-of-signal activity can be used to understand regulation of transcription factor activity. To generalize the intended target to other relatable targets, this assay endpoint is annotated to the phosphatase intended target family, where the subfamily is serine/threonine phosphatase.
A total of 1060 chemcials from the ToxCast library were tested in eight-point concentration-response experiments. Cell culture and cytotoxicity assays were conducted at Thermo Fisher Scientific's Custom Services facility (Madison, WI). A single lot of human HepaRG cells (Thermo Fisher Scientific, Frederick, MD) was used for the cell culture experiments. 96-well format collagen type I coated plates of human HepaRG cells were prepared using established methods. Briefly, cryopreserved HepaRG cells were thawed, plated at a density of approximately 100,000 cells/well in HepaRG Thaw, Plate, and General Purpose media (HPRG770, Thermo Fisher Scientific), and incubated for 48 hours. 0.5% DMSO was selected as vehicle control to balance the requisite need of DMSO in HepaRG cultures to maintain differentiation (for example, baseline metabolism, proportions of hepatocytes vs. cholangiocytes), while enabling further hepatic receptor pathway activation (for example, PXR and CAR) in response to chemical exposure. 48 hours after plating, the culture medium was replaced with HepaRG Serum-Free Incudtion Media. Cells were exposed to each test chemical in duplicate and maintained in CO2 incubators for another 48 hours. Chemical plates were thawed to room temperature and 200x concentrations of treatment groups were prepared. 8-point conentration-reponse curves were made with the highest exposure at 100 uM, followed by half-log dilutions, all in 0.5% DMSO. Each test plate contained variouse controls, induction positive controls (1mM phenobarbital), cytotoxicity positive controls ([…] aflatoxin B1), vehicle controls (0.5% DMSO), and total lysis controls (0.5% DMSO). Cell morphology images were taken using an Essen IncuCyte FLR automated microscope, with six 96-well plates imaged in about 24 minutes. Images were captured and exported and JPEG files. Spent culture media was transfered to black-well plates for the LDH assay, and remaining media was sorted at -80 C for later use. Cells were treated with RLT buffer and frozen until shipped for gene expression analysis. Total RNA was isolated from the cell suspension in 75 uL of Buffer RLT (Qiagen, Germantown, MD 20874) by Quintiles/Expression Analysis (Durham, NC) using a custom isolation procedure. Total RNA from each plate well was transferred to a preamplification plate. Fluidigm's 96.96 Dynamic ArrayTM (Fluidigm, Amsterdam, the Netherlands) technology was used for gene expression analyses by quantitative reverse transcription polymerase chain reaction (qRT-PCR, performed by Quintiles/Expression Analysis, Durham, NC)89. Standard TaqManTM Assays (Applied Biosystems/ThermoFisher Scientific, Foster City, CA) were used to assess the expression of 93 genes selected based on their selectivity and sensitivity to important hepatic receptors known to be modulated by environmental chemicals; importance in human hepatocyte functionality; and hepatotoxicity. […]

| Structure (SMILES) | outcome | AC50 |
| --- | --- | --- |
| CCCCCCCCCC | inactive |  |
| c1ccc(C(O[C@@H]2CCCN(CCc3ccc4c(c3)OCO4)C2)c2ccccc2)cc1 |  | 50 µM (active) |
| CCCCCCCCCCCCCCO | inactive |  |
| O=C(O)c1cccc(C[C@@H]2COc3ccc(OCc4nc5cc(F)ccc5s4)cc3[C@@H]2O)c1 | inactive |  |
| c1ccc2cc3ccccc3cc2c1 | inactive |  |
| OCC(CO)(CO)CO | inactive |  |
| Cc1nccn1-c1ccc(Sc2cccc(C3(C(N)=O)CCOCC3)c2)cc1 |  | 27.7 µM (active) |
| CCCCN1C(=O)[C@@H]([C@H](O)C2CCCCC2)NC(=O)C12CCN(Cc1ccc(Oc3ccc(C(=O)O)cc3)cc1)CC2 |  | 3.88 µM (active) |
| COS(C)(=O)=O | inactive |  |
| C=CCc1cc(S(=O)(=O)c2ccc(O)c(CC=C)c2)ccc1O | inactive |  |
| O=C(O)[C@H](O)[C@@H](O)C(=O)O | inactive |  |
| CCCCOC(=O)c1ccccc1 | inactive |  |
| C=CN1CCCC1=O | inactive |  |
| CCc1ccc(O)c(C(C)(C)C)c1 | inactive |  |
| CCCCCCCC1CCC(=O)O1 (stereo not given) | inactive |  |
| CCc1cccc(CC)c1N | inactive |  |
| COCc1nnc(-c2ccc[n+]([O-])c2)n1-c1c(Cl)c(Cl)cc2[nH]c(=O)c(=O)[nH]c12 | inactive |  |
| CC1(C)C(=O)N(Cl)C(=O)N1Cl | inactive |  |
| NC(=O)N1c2ccccc2C=Cc2ccccc21 | inactive |  |
| OCCOCCOCCO | inactive |  |

| Structure (SMILES) | outcome | AC50 |
| --- | --- | --- |
| COc1cc(C(C)C)c2c(c1)S(=O)(=O)N(COc1cc(=O)n3cccc(OCCN4CCCCC4)c3n1)C2=O | inactive |  |
| Cn1c(=O)c2[nH]cnc2n(C)c1=O | inactive |  |
| CNC(C)=O | inactive |  |
| CC(C)c1nnc2ccc(-c3ocnc3-c3cc(F)ccc3F)cn12 | inactive |  |
| CCCC(CCC)C(=O)O | inactive |  |
| Cc1ncc([C@@H](CCCCCCc2ccc3c(n2)NCCC3)CC(=O)O)cn1 | inactive |  |
| CCCCCCOC(=O)CC(CC(=O)OCCCCCC)(OC(=O)CCC)C(=O)OCCCCCC | inactive |  |
| COc1cc2c(c(OC)c1OC)-c1ccc(OC)c(=O)cc1[C@@H](NC(C)=O)CC2 | inactive |  |
| CCCCCOC(C)=O | inactive |  |
| Cn1cc[nH]c1=S | inactive |  |
| OC(CCl)CCl | inactive |  |
| C[C@@H](Oc1ccc(CNC(=O)c2cccnc2Oc2ccc3c(c2)OCO3)c(F)c1)C(=O)O | inactive |  |
| OC(Cn1cncn1)(Cn1cncn1)c1ccc(F)cc1F | inactive |  |
| CC(C)CC(C)O (stereo not given) | inactive |  |
| CCn1nc(C)c2c1C(=O)NCC(c1ccc(O)cc1)=N2 | inactive |  |
| O=C(O)c1ccc2c(c1)nc(C(=O)NC1CCN(C3CC3)CC1)n2Cc1cc(-c2ccc(Cl)s2)on1 | inactive |  |
| NC(=O)N(O)[C@@H]1COc2cc(OCc3ccccc3)ccc21 | inactive |  |
| CCCCCCCCN(C)C | inactive |  |
| Nc1ccn([C@@H]2O[C@H](CO)[C@@H](O)[C@@H]2O)c(=O)n1 | inactive |  |
| CCCCCCCCCCCCCCCCOS(=O)(=O)O | inactive |  |
